In PubChem BioAssay (NCI):
Compounds without any hit were thinned out: in the full panel of roughly 83,000, 20% have a hit.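 Step 1: grow cells in 96-well plates. Step 2: add test compound at a single concentration. Step 3: incubate 48 h. Step 4: record percent growth.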 Unmarked numbers belong to inactive results. Activity calls are given as the source filed them. How the source made its calls: active means growth percent below 10; inactive means the rest.

What was measured:
Assay in all cases: NCI-60 one-dose screen, 48 h (100 = growth as untreated, 0 = no growth, -100 = all killed)
Details in all cases: 10 µM
[1] = test system: T-47D breast
[2] = test system: BT-549 breast
[3] = test system: MDA-MB-435 melanoma
[4] = test system: SW-620 colon
[5] = test system: MCF7 breast
[6] = test system: HCT-116 colon
[7] = test system: HCC-2998 colon
[8] = test system: KM12 colon

SMILES | growth [1] | growth [2] | growth [3] | growth [4] | growth [5] | growth [6] | growth [7] | growth [8]
Nc1cc2c(cc1Cl)-c1ccc(Cl)cc1C2=O | 59.6% | 100% | 103% | 95.8% | 42.1% | 76.4% | 101% | 96.4%
COc1ccc(-c2cc(=O)n(-c3nc4ccccc4[nH]3)[nH]2)cc1OC | 94.5% | 76.2% | 50.6% | 77.8% | 74.4% | 74.6% | 102% | 105%
COc1cc(CSc2nc3ccc(C)cc3c(=O)n2Cc2ccccc2)cc(OC)c1OC | 34.1% | 34.8% | -5.84% (active) | 25.8% | 18% | 25.2% | 43% | 25.3%
O=C(c1ccccc1)C(Sc1ccccc1)c1ccccc1 (centres undefined) | 90.8% | 92.9% | 107% | 57.8% | 94% | 55.8% | 87.8% | 99.5%
NC1CCC(Nc2nc(NCc3ccc(-c4ccccc4O)nc3)c3ncn(C4CCCC4)c3n2)CC1 (centres undefined) | -34.2% (active) | -28% (active) | -81.5% (active) | 0.393% (active) | -62.4% (active) | -55.8% (active) | -73.3% (active) | -16.2% (active)
NC(N)=NS(=O)(=O)c1ccc(Nc2ccc3nnc(-c4ccncc4)n3n2)cc1 | 96.4% | 112% | 110% | 97.6% | 91.3% | 100% | 99.1% | 100%
COc1ccc(C(=O)/C=C/c2cc(-c3ccc(OC)c(OC)c3)n[nH]2)cc1OC | -7.46% (active) | -60.1% (active) | -33.1% (active) | -48.8% (active) | 4.18% (active) | -89.2% (active) | -85.8% (active) | -74.1% (active)
N#CC1C=Cc2c(ccc3ccccc23)N1C(=O)c1ccccc1 (centres undefined) | 56.7% | 33.5% | -31.4% (active) | 21.8% | 21.5% | 12% | 10.3% | -6.86% (active)
COc1ccc(-c2[nH]ncc2/C=C/c2cc(C(F)(F)F)[nH]c(=O)n2)cc1 | 75.9% | 80.4% | 97.8% | 98.4% | 91.2% | 100% | 103% | 103%
C[N+]1=C(/C=C/c2ccc(I)cc2)C(C)(C)c2ccccc21 | 89.3% | 93% | 75.7% | 51.5% | 87.7% | 87.2% | 103% | 88.9%
COc1cc([C@@H]2c3cc4c(cc3[C@H](SC(=N)N)[C@H]3COC(=O)[C@H]23)OCO4)cc(OC)c1OC | 58.6% | 21.7% | -31.1% (active) | 22.5% | 14.4% | 0.571% (active) | -1.43% (active) | -0.331% (active)
CCCCC(=O)N(c1ccc(Nc2c3ccccc3nc3cc([N+](=O)[O-])ccc23)cc1)S(C)(=O)=O | 15.1% | 86.3% | 96.8% | 71.5% | 17.2% | 63.4% | 86.1% | 38.4%
O=C(OCC1OC(n2cc(C(F)(F)F)c(=O)[nH]c2=O)CC1OC(=O)c1ccc([N+](=O)[O-])cc1)c1ccc([N+](=O)[O-])cc1 (centres undefined) | 74.4% | 60.1% | 50.6% | 65.6% | 33.6% | 72.7% | 51.5% | 72.2%
O=C(COc1ccc(-c2nc3ccccc3[nH]2)cc1)N=Nc1c(O)[nH]c2ccccc12 | 59% | 106% | 69.8% | 85.6% | 42.5% | 40.9% | 109% | 58.2%
COc1cc(/C=C/C(=O)c2cc(-c3ccc(C(F)(F)F)cc3)ccc2O)cc(OC)c1OC | 35.7% | 73.2% | 48.4% | 54.9% | 43.8% | 46.6% | 94.6% | 69.2%
Cc1ccc([P+](Cc2ccc([N+](=O)[O-])cc2)(c2ccc(C)cc2)c2ccc(C)cc2)cc1 | 7.03% (active) | 17.2% | 6.06% (active) | 45.2% | 29.7% | 22% | 31.3% | 16%
CCC(OC(=O)CC(C)C)c1ccccc1 (centres undefined) | 84.5% | 101% | 104% | 105% | 94.3% | 107% | 101% | 107%
CCc1cc2n(n1)-c1ncc(C(=O)OC)cc1Oc1ccccc1-2 | 75.8% | 111% | 103% | 106% | 97.4% | 90.5% | 114% | 102%
CC(=O)Oc1ccc(C2=Cc3ccc(OC(C)=O)cc3OC2C)cc1 (centres undefined) | 88.5% | 42.9% | 25.2% | 47% | 49.1% | 38.3% | 78.2% | 39%
COc1ccc(Nc2nc(NCc3ccccc3)c3ccccc3n2)cc1 | 45.6% | 82.9% | 84.2% | 68.2% | 67.4% | 29.8% | 91.5% | 80.7%
O=C(Nc1cccc(Cl)c1)OCC(COC(=O)Nc1cccc(Cl)c1)(COC(=O)Nc1cccc(Cl)c1)[N+](=O)[O-] | 14.7% | 50.8% | 39.9% | 45.6% | 21.1% | 16.3% | 36.9% | 23.8%
S=C(Cc1ccc(-c2ccccc2)cc1)N1CCOCC1 | 85.5% | 96.6% | 98.6% | 103% | 95.3% | 98.6% | 103% | 99.3%
COc1cccc(C(=O)NNc2nc(N3CCN(C4CCCCC4)CC3)nc(N3CCN(C(c4ccccc4)c4ccccc4)CC3)n2)c1 | 29% | 55.5% | 35% | 39% | 11.2% | 19% | 42% | 23.6%
Cc1cn(C(=O)/C(Cl)=C(/Cl)C(=O)O)c2ccccc12 | 101% | 111% | 109% | 104% | 108% | 105% | 108% | 108%
COc1cccc(-c2nnc(COc3ccc(-c4nc5ccc(C)cc5[nH]4)cc3OC)o2)c1 | 50.7% | 92.7% | 41.6% | 64.5% | 18.5% | 29.4% | 88.6% | 39.7%
N#CN1CC[C@H](C(=O)Nc2ncc(-c3ccccc3)s2)C1 | -44% (active) | -5.31% (active) | 0.958% (active) | 5.19% (active) | 3.54% (active) | -3.16% (active) | -11.1% (active) | -6.3% (active)
CCCCCCCCCCN=C(c1ccc(N(C)C)cc1)c1ccc(N(C)C)cc1 | 20.7% | 38.1% | -14.2% (active) | 16.8% | 11.9% | 15.3% | 52.6% | 27.8%
CCCCCCCCCCCCCCCCn1cc[n+](C)c1 | -0.127% (active) | -65.2% (active) | -55.8% (active) | -66.7% (active) | -79.9% (active) | -87.2% (active) | -94.4% (active) | -83.9% (active)
